According to PubChem BioAssay (NCI):
Compounds without any hit were thinned out: in the full panel of roughly 83,000, 20% have a hit.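 Interpretation: 100, growth as untreated; towards 0, rising growth inhibition; 0, no net growth; 0 to -100, cell death. Compounds scoring below 10 were considered active.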 A number with no mark means an inactive call. The source made the active and inactive calls.

What follows are molecules tested on NCI-H522 lung (assay: NCI-60 one-dose screen, 48 h (100 = growth as untreated, 0 = no growth, -100 = all killed)). Settings: 10 µM unless noted.
For Cc1nc2c(=O)[nH]c(SCC(=O)Nc3cccc(F)c3)nc2[nH]c1=O, the growth was 96.1%.
Cc1ccc(-c2nc3nc(-c4ccc(F)cc4)nc(N4CCNCC4)c3o2)cc1 gave a growth of 79.8%.
O=C(/C=C(/C=C/c1cccc2[nH]ccc12)OB(F)F)/C=C/c1cccc2[nH]ccc12 was tested, and the growth was -71.4% (active).
With Oc1c(Cl)cc(Cl)c2ccc(Cn3cc(-c4cc(C(F)(F)F)cc(C(F)(F)F)c4)nn3)nc12 the growth was -39.4% (active).
CC[C@@H](C(=O)[C@@H](C)[C@@H](O)[C@H](C)[C@@H]1O[C@@H]([C@@H](CC)C(=O)NCCc2ccc(F)cc2)CC[C@@H]1C)C1O[C@]2(C=CC(=O)[C@]3(CC[C@@](C)([C@H]4CC[C@](O)(CC)[C@H](C)O4)O3)O2)[C@H](C)C[C@@H]1C (stereo partly drawn) was tested, and the growth was 33.3%.
In the case of c1cc2[nH]ncc2cc1-c1nc2ccc3[nH]ncc3c2c2c1CCCC2, the growth is reported as -28.2% (active).
In the case of C#CCOc1cccc(Nc2ncnc3c(NC(=O)C=C)cccc23)c1, the growth is reported as -5.23% (active).
N#Cc1cnc(NCCc2ccncc2)nc1-n1cnc2ccccc21 was tested, and the growth was 55.8%.
For CCOC(=O)c1c(NC(=O)c2ccc(C(C)C)cc2)sc2c(CN(C)C)c(O)ccc12, the growth was 97.2%.
For COc1ccc(N2CCC(=O)NC2=S)cc1, the growth was 88.9%.
Oc1c(Cl)cc(Cl)c2ccc(Cn3cc(-c4cc(F)cc(F)c4)nn3)nc12 was tested, and the growth was -38.7% (active).
For CO/N=C(/C)c1ccc(NC(=O)CSc2nnc(-c3ccncc3)n2-c2ccccc2)cc1, the growth was -8.08% (active).
O=C1c2cccnc2C(=O)c2c1c(C(=O)NCCn1ccnc1)c1ccccn21 was tested, and the growth was -9.62% (active).
